# Screening results: PubChem BioAssay, Broad Institute
# Only some compounds are listed: those with a hit (about 3.4% of all), similar ones and a draw of the others.
# MITF act: activators of MITF-driven TRPM1 promoter activity in SK-MEL-5 cells; SK-MEL-5 TRPM1-promoter luciferase, 24 h; % of positive control, neutral wells = 0; activation, % at 12.5 µM; actives 0.75% (n = 300,000); AID 588334;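 active = mean activation of at least 80% with every replicate also reaching 80%; inconclusive = mean reaches 80% but some replicate falls short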;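 note: 0% = neutral control wells and 100% = parthenolide positive control wells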
# HIV Env fusion: blocks HIV Env-driven cell-cell fusion | inhibition, % at 12.3 µM | actives 1.1% (n = 360,000) | HeLa-JRFL Env/CEM21 cell fusion, luciferase;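 active = mean replicate inhibition score of at least 50 and every replicate individually at or above 50; inconclusive = only one of the two criteria met; inactive = mean below 50 and not all replicates reaching 50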;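 note: 0% = plate neutral controls and 100% = maraviroc near 300 nM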
# miR122 inh: blocks miR-122 activity in Huh7 sensor cells. Huh7 miR-122 Renilla luciferase sensor, 48 h; neutral wells = 0, positive control = 100. activation (reporter increase), % at 12.5 µM. actives 0.3% (n = 340,000). AID 602342;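 active = mean replicate activation score at least 90 and every replicate individually at or above 90; inconclusive = only one of the two criteria met; inactive = neither criterion met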;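 note: higher luciferase means less miR-122 activity so hits act as miR-122 inhibitors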
# Wnt act: Wnt/beta-catenin pathway activation; Wnt/beta-catenin reporter cell assay, activator, plate reader; activation, % at 9.35 µM; actives 1.2% (n = 300,000); AID 743398; in the data active = activation above about 30%, passing the limit was not always enough; inconclusive = no clear call, values can overlap the other calls;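 note: 0% = neutral control wells and 100% = positive control wells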
# esBAF inh: SWI/SNF esBAF complex inhibition; mouse ES cells, Bmi1-luciferase knock-in reporter, 24 h; 100% = twice the neutral-well signal; reporter increase, % at 12.5 µM; actives 2% (n = 350,000); AID 602393; in the data active = activation above about 40%; inconclusive = no clear call, values can overlap the other calls;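 note: 0% = median of the plate's neutral control wells and 100% = double that signal; a rise in the Bmi1 reporter signal indicates esBAF inhibition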
# Active calls of the source: *; u = inconclusive; x = no result given; [ ] = another dose, or the depositor's remark.
SMILES,MITF act,HIV Env fusion,miR122 inh,Wnt act,esBAF inh
COc1ccc2[nH]c(=O)c(CNc3ccccc3)cc2c1,17.4,x,2.4,27.8,85.4*
COc1ccc(C(=O)NCCn2ccc3ccccc32)cc1,97.6*,x,-3.3,x,43.8*
CCc1nc2ccc(C(=O)N3CCN(C(=O)c4ccco4)CC3)cn2c1N(C)Cc1ccc(OC)cc1,x,72.3*,-6.1,-3.3,-3.3
Cc1cccc(OCC(=O)Nc2sc3c(c2C#N)CCC3)c1,73.7,x,-9.4,-1.9,84.3*
CC=Cc1ccc2n(c1=O)C[C@H]1[C@H](CO)[C@@H](C(=O)NC3CCC3)[C@@H]2N1C(=O)c1ccccn1 (mixture of isomers),x,16.1[16.7 µM],x,x,-5.1
COc1cccc(S(=O)(=O)N2CCCCN3[C@H](CO)[C@H](c4ccc(C5=CCCCC5)cc4)[C@H]3C2)c1,x,x,0.8[16.7 µM],x,-5.5
CO[C@@H]1CN(C)C(=O)c2cc(NC(=O)c3ccccc3F)ccc2OC[C@H](C)N(CC2CC2)C[C@@H]1C,x,x,x,x,0.1
C[C@H]1CN([C@@H](C)CO)C(=O)c2cccc(NC(=O)C3CCCCC3)c2O[C@@H]1CN(C)Cc1ccc(C(F)(F)F)cc1,x,x,94.2*[16.7 µM],x,-3.9
CCCCOCCCNC(=O)C[C@H]1C[C@@]2(C(=O)OC)C(=C[C@H](COCc3ccccc3)O[C@@H]2C)N(Cc2ccc3c(c2)OCO3)C1=O,x,-11.8,x,4.3,x
C/C=C/c1cnc2c(c1)C(=O)N([C@@H](C)CO)C[C@@H](C)[C@@H](CN(C)S(=O)(=O)c1cn(C)cn1)O2,x,x,0.5[16.7 µM],x,-4.8
O=C(CSc1nc(-c2ccco2)cc(C(F)(F)F)n1)Nc1ccc2c(c1)CCC2,-13.3,x,6.5,-1.9,4.9
CC(C)NC(=O)Nc1ccc2c(c1)CC(=O)N([C@H](C)CO)C[C@@H](C)[C@H](CN(C)Cc1ccccc1)O2,x,-17.1[16.7 µM],5.1[16.7 µM],x,-1.3
Cc1ccc(C(=O)c2coc3ccc(O)c(Cl)c23)cc1,x,-21.4,6.2,66.7*,67.6*
C[C@@H]1CN([C@H](C)CO)C(=O)Cc2cc(NC(=O)Cc3ccccc3)ccc2O[C@@H]1CN(C)Cc1ccc(C(=O)O)cc1,x,-4.3[16.7 µM],-3.6[16.7 µM],x,0.7
c1csc(-c2ccc3ccccc3n2)c1,59.0,x,6.7,20.4,43.4*
O=C(CCc1ccccc1)Nc1ccc2c(c1)OCCO2,71.0,x,-0.6,16.0,27.1
C[C@@H]1CCCCO[C@@H](CN(C)Cc2ccc(Cl)c(Cl)c2)[C@@H](C)CN([C@@H](C)CO)C(=O)c2cc(NC(=O)C3CCCCC3)ccc2O1,x,-14.5[16.7 µM],1.1[16.7 µM],x,3.7
CCNC(=O)C[C@H]1CC[C@@H]2[C@H](COC[C@H](O)CN2S(=O)(=O)c2ccccc2F)O1,x,x,-3.5[16.7 µM],x,1.9
O=C1[C@H]2[C@@H](c3ccc(Cl)cc3)N3C(=O)N(c4cccc(Cl)c4)C(=O)[C@@]3(Cc3ccccc3)[C@H]2C(=O)N1C1CCCCC1,6.4,96.8*,-8.0,-8.6,2.1
O=C(N/N=C/c1sc(=O)n(-c2ccccc2)c1Cl)c1ccccc1,59.9,-62.0,x,75.0*,x
C/C(O)=c1/c(=O)nc2cccc3c2=c1c1ccccc1c3=O,x,67.3*,x,-3.1,0.4
O=C(Nc1ccccn1)c1ccccc1,82.1*,-19.8,x,26.3,26.3
C[C@@H]1CCCCO[C@H](CN(C)Cc2ccc(Cl)c(Cl)c2)[C@@H](C)CN([C@@H](C)CO)C(=O)c2cc(N(C)C)ccc2O1,x,-19.7[16.7 µM],0.5[16.7 µM],x,-2.3
CCOC(=O)c1cccc(NC(=O)c2cccnc2)c1,-2.9,-30.0,-8.7,x,3.7
C[C@@H]1CN([C@H](C)CO)C(=O)c2cc(NC(=O)Cc3ccccc3)ccc2O[C@@H]1CN(C)Cc1ccc(-c2ccccc2)cc1,x,1.1[16.7 µM],0.1[16.7 µM],x,-3.5
SMILES,MITF act,HIV Env fusion,miR122 inh,Wnt act,esBAF inh
O=C(/C(=C/c1ccc(Cl)cc1)c1nc2ccccc2[nH]1)c1cccs1,-94.7,x,2.3,x,76.4*
Cc1cc(C(=O)COc2ccccc2C(N)=O)c(C)n1C1CC1,23.1,-30.5,x,39.5*,x
NC(=O)Cn1cc(/C=N\NS(=O)(=O)c2ccc(F)cc2)c2ccccc21,-1.8,-2.4,135.3*,-1.7,-5.6
Cc1ccc(OC(=O)Nc2ccccc2)cc1,u,-25.3,-4.1,22.7,50.4*
CCS(=O)(=O)N1CCCCN2[C@H](CO)[C@@H](c3ccc(C#Cc4ccccc4OC)cc3)[C@H]2C1,x,x,-5.9[16.7 µM],x,x
COCc1cn(CC[C@H]2CC[C@@H](NC(=O)Nc3ccc(F)cc3)[C@H](CO)O2)nn1,x,0.4[16.7 µM],x,x,1.1
O=C(Nc1ccc2c(c1)[C@@H]1C[C@@H](CC(=O)N3CCc4ccccc4C3)O[C@@H](CO)[C@@H]1O2)C1CCOCC1,x,0.9[16.7 µM],-1.5[16.7 µM],x,-0.4
Cc1ccc(NC(=O)CN(C)C(=O)c2cc3c(s2)CCCCC3)cc1,8.2,7.6,18.2,-0.2,-5.6
CSc1nsc(SCC(=O)Nc2ccc(C(C)=O)cc2)n1,37.1,-83.1,-1.2,x,47.7*
C[C@@H]1CCCCO[C@@H](CN(C)C(=O)c2ccccc2)[C@H](C)CN([C@@H](C)CO)C(=O)c2cc(NC(=O)Nc3ccc(C(F)(F)F)cc3)ccc2O1,x,56.6*[16.7 µM],-14.7[16.7 µM],x,8.0
CCOc1ccc(OCC)c(NC(=O)CN2CCN(c3cc(C)ccc3C)CC2)c1,-15.9,60.5*,-0.5,-3.2,-0.7
C=CCNc1nnc(-c2ccncc2)s1,7.8,x,-7.1,x,x
CC1(C)CC(=O)C=C(NCc2ccc(Cl)c(Cl)c2)C1,-13.6,60.1*,x,-6.5,x
O=C(Nc1ccccc1F)N[C@@H]1CC[C@H](CCNS(=O)(=O)c2ccc(F)cc2)O[C@H]1CO,x,-12.4[16.7 µM],x,x,-1.2
O=C(Nc1ccccc1)Nc1cccc2nsnc12,34.6,-51.7,x,39.9*,x
O=C(CCCc1ccccc1)Nc1ccccc1C(F)(F)F,x,10.2,0.8,-1.3,71.5*
COC(=O)c1c(-c2ccc(N(C)C)cc2)sc2ccc(OC)cc12,78.7,x,-3.5,19.7,23.1
COCC#Cc1cnc2c(c1)C(=O)N([C@H](C)CO)C[C@H](C)[C@@H](CN(C)Cc1ccc3c(c1)OCO3)O2,x,-1.1[16.7 µM],-2.5[16.7 µM],x,5.7
CNC(=O)C[C@@H]1CC[C@H]2[C@@H](COc3ccc(NC(=O)Cc4cccs4)cc3C(=O)N2C)O1,x,-8.0[16.7 µM],33.3[16.7 µM],x,2.3
Cc1ccc(S(=O)(=O)N(C)C[C@H]2Oc3ccc(NC(=O)CCN4CCOCC4)cc3C(=O)N([C@H](C)CO)C[C@@H]2C)cc1,x,x,-2.3[16.7 µM],x,-1.3
O=C(NC(C(=O)c1ccccc1)c1ccccc1)c1ccccc1 (configuration not stated),41.4,-5.1,x,-2.2,40.7*
CN(C)c1ccc(NC(=O)c2ccc3nsnc3c2)cc1,67.2,-84.8,-3.0,x,10.9
O=[N+]([O-])c1ccccc1-c1cc(-c2ccccc2O)n[nH]1,44.7,-104.7,6.2,35.6*,55.1*
O=C(OCc1nc2ccccc2s1)c1cnccn1,41.7,x,8.6,x,54.8*
Cc1ccc(C(=O)NCCCc2ccccc2)c(C)c1,50.5,-22.2,-8.2,7.4,x
CCC(=O)N(C)C[C@H]1Oc2ncc(C#CCC(C)C)cc2C(=O)N([C@H](C)CO)C[C@@H]1C,x,-6.6[16.7 µM],-2.3[16.7 µM],x,-0.7
CN1[C@@H]2c3ccc(C4=CCCCC4)c(=O)n3C[C@H]1[C@H](CO)[C@H]2C(=O)NCc1cccc(F)c1,x,x,18.5[16.7 µM],x,2.9
S=C(c1ccc(-c2ccc(Cl)c(Cl)c2)o1)N1CCOCC1,113.5*,x,0.4,x,44.9*
